Test [1] deals with Thyrotropin receptor (Homo sapiens) (UniProt P16473). As to the kind of experiment: qHTS assay to identify small molecule agonists of the thyroid stimulating hormone receptor (TSHR) signaling pathway (AID 1224843; calls by dose curve; further: nearly all actives have a fitted effect of over 45% in size). The method in brief:
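Agonist-mode screen: TSHR HEK293 cells received test chemicals for half an hour at room temperature, then HTRF cAMP detection reagents for one hour prior to fluorescence measurement. Each chemical ran as a 15-concentration series, triplicated.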
On the technique in general: In qHTS, concentration-response curves come from the screen itself.

Test [2] in a line: qHTS assay to identify small molecule agonists of the hypoxia (HIF-1) signaling pathway - cell viability counter screen (AID 1224844; calls by dose curve; further: nearly all actives have a fitted effect of over 50% in size; further: potency means the concentration at half of the fitted maximal effect). The method in brief:
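In this counter screen, HRE-bla ME-180 cell viability after 17 hrs of compound exposure at 37C was read by CellTiter-Glo luminescence, multiplexed with the beta-lactamase reporter measurement.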

Test [3] can be described thus: qHTS assay to identify small molecule agonists of H2AX (AID 1224845; active means well fitted activation curve with a large enough effect in the signal ratio in the repeat runs, not every such curve was filed as active; the % refers to the signal ratio; further: potency means the concentration at half of the fitted maximal effect). The method, boiled down:
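Wild-type CHO-K1 cells, plated overnight, exposed 3hr at 37C to 15 concentrations (0.76% DMSO final). Lysed, then HTRF anti-pH2AX (S139) cryptate and anti-H2AX-d2 antibodies, 24 hr room temperature; 665/620 nm emission read.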

A short description of test [4]: qHTS assay to identify small molecule agonists of the hypoxia (HIF-1) signaling pathway (AID 1224846; active means well fitted activation curve with a large enough effect in the signal ratio in the repeat runs, not every such curve was filed as active; the % refers to the signal ratio). The method in brief:
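ME-180 HRE-bla reporter cells; compounds in DMSO, 17 h at 37C; read-out beta-lactamase via CCF4-AM FRET.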

Test [5] is described as follows: qHTS assay to identify small molecule agonists of H2AX - cell viability counter screen (AID 1224847; calls by dose curve; further: nearly all actives have a fitted effect of over 30% in size; further: potency means the concentration at half of the fitted maximal effect). The method, boiled down:
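Counter-screen for viability: CellTiter-Glo ATP luminescence read after 3 h compound treatment (15-point titration, 0.76% DMSO final) of CHO-K1 cells at 37C, with 30 min room-temperature reagent incubation.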

Test [6] in a line: qHTS RealTime-Glo MT Cell Viability Assay in HEK293 cells - 32 hour (AID 1224868). Further: nearly all actives have a fitted effect of over 50% in size. Further: potency means the concentration at half of the fitted maximal effect. The method in brief: (§1)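 Assay medium contained NanoLuc luciferase plus cell-permeant prosubstrate, added with HEK293 cells at 600 cells/well. After 5 h at 37 C/5% CO2 compounds were added; plates stayed at 37 C for 40 h with serial luminescence reads.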
Test [7] in a line: A CellTox Green Cytotoxicity Assay to monitor cytotoxicity in HEK293 cells - 0 hour (AID 1224869). Further: nearly all actives have a fitted effect of over 50% in size. The method in brief:
(§2)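 Real-time, in one plate: 600 HEK293 cells/well with dead-cell DNA dye, pinned compound after 5 h, 37 C incubation over 40 h; viable cells give no appreciable fluorescence.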

The nature of test [8]: A CellTox Green Cytotoxicity Assay to monitor cytotoxicity in HEK293 cells - 40 hour (AID 1224871). Further: nearly all actives have a fitted effect of over 45% in size. Further: potency means the concentration at half of the fitted maximal effect. The method in brief: as §2
The nature of test [9]: qHTS RealTime-Glo MT Cell Viability Assay in HepG2 cells - 8 hour (AID 1224873). Further: nearly all actives have a fitted effect of over 55% in size. The method, boiled down: (§3)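 HepG2 cells (600/well) mixed with RealTime-Glo MT reagent, settled 5 h at 37 C/5% CO2 before compound addition. Nonlytic NanoLuc luminescence from viable-cell prosubstrate reduction read repeatedly during 40 h treatment at 37 C.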
Test [10] in a line: qHTS RealTime-Glo MT Cell Viability Assay in HEK293 cells - 40 hour (AID 1224874). Further: nearly all actives have a fitted effect of over 50% in size. Further: potency means the concentration at half of the fitted maximal effect. To be noted: RealTime-Glo luminescence; max response: stronger effect = lower value. The method in brief:
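Kinetic, non-lysing viability readout. Seed HEK293 (600/well) with reagent, incubate 5 h at 37 C/5% CO2, pin 23 nL compound in DMSO, incubate at 37 C, read luminescence at 0, 8, 16, 24, 32, 40 h.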

A short description of test [11]: A CellTox Green Cytotoxicity Assay to monitor cytotoxicity in HEK293 cells - 24 hour (AID 1224875). Further: nearly all actives have a fitted effect of over 45% in size. Further: potency means the concentration at half of the fitted maximal effect. The method in brief:
as §2

The nature of test [12]: qHTS RealTime-Glo MT Cell Viability Assay in HepG2 cells - 32 hour (AID 1224877). Further: nearly all actives have a fitted effect of over 55% in size. The method in brief: (§4)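 qHTS, HepG2, 600 cells/well, RealTime-Glo (NanoLuc + prosubstrate) added with cells; 5 h preincubation; DMSO compound addition; 37 C; luminescence at 0/8/16/24/32/40 h.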
Test [13] can be described thus: A CellTox Green Cytotoxicity Assay to monitor cytotoxicity in HepG2 cells - 24 hour (AID 1224878). Further: nearly all actives have a fitted effect of over 45% in size. Further: potency means the concentration at half of the fitted maximal effect. The method in brief:
(§5)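 Cytotoxicity was tracked as dead-cell DNA fluorescence in HepG2 cells treated with test compounds at 37 C; each time-point value comes from one kinetic series spanning 0, 8, 16, 24, 32 and 40 h.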

Test [14] can be described thus: A CellTox Green Cytotoxicity Assay to monitor cytotoxicity in HepG2 cells - 40 hour (AID 1224879). Further: nearly all actives have a fitted effect of over 40% in size. Further: potency means the concentration at half of the fitted maximal effect. The method in brief:
as §5

Test [15] in a line: qHTS RealTime-Glo MT Cell Viability Assay in HepG2 cells - 40 hour (AID 1224870). Further: nearly all actives have a fitted effect of over 50% in size. The method in brief: as §3
Test [16] can be described thus: qHTS RealTime-Glo MT Cell Viability Assay in HEK293 cells - 16 hour (AID 1224872). The method in brief: as §1
The nature of test [17]: A CellTox Green Cytotoxicity Assay to monitor cytotoxicity in HepG2 cells - 16 hour (AID 1224876). Further: nearly all actives have a fitted effect of over 45% in size. Further: potency means the concentration at half of the fitted maximal effect. The method in brief: as §5
Test [18] in a line: qHTS RealTime-Glo MT Cell Viability Assay in HepG2 cells - 24 hour (AID 1224867). Further: nearly all actives have a fitted effect of over 50% in size. The method, boiled down:
as §4

The nature of test [19]: qHTS assay to identify small molecule antagonists of the estrogen related receptor (ERR) signaling pathway from Tox21 library (AID 1224848). Further: nearly all actives have a fitted effect of over 50% in size. The method in brief:
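Quantitative high-throughput format: ERR reporter cells (2,000/well) pre-incubated 6 h, treated 18 h at 37 C with compounds in DMSO alongside positive and negative controls, then read by ONE-Glo luminescence.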

A short description of test [20]: qHTS assay to identify small molecule agonists of the estrogen related receptor (ERR) signaling pathway from Tox21 library (AID 1224849; calls by dose curve; further: nearly all actives have a fitted effect of over 15% in size). The following applies: ERR reporter cell line, ONE-Glo luciferase, 18 h; at 92.4 µM (top of the series) unless noted. The method in brief:
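Luciferase activity in ERR pathway reporter cells served as the agonist readout; exposure lasted 18 h at 37 C, with ONE-Glo detection after 30 min at room temperature.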

A number with no mark means an inactive call. Inconclusive results are not listed. Calls of active or inactive are those of the source. Unless noted, the call rests on the fitted dose curve; in most records, active means well fitted curve in the direction sought with a large enough effect in the repeat runs; inconclusive means weak or mixed curves; inactive means no such curve, though single readings can be large; an effect the other way counts as inactive or inconclusive.
On the % scale 0 is the no-effect control and ±100 the full control effect.

Sequence of Thyrotropin receptor (Homo sapiens) (P16473 whole entry, looked up): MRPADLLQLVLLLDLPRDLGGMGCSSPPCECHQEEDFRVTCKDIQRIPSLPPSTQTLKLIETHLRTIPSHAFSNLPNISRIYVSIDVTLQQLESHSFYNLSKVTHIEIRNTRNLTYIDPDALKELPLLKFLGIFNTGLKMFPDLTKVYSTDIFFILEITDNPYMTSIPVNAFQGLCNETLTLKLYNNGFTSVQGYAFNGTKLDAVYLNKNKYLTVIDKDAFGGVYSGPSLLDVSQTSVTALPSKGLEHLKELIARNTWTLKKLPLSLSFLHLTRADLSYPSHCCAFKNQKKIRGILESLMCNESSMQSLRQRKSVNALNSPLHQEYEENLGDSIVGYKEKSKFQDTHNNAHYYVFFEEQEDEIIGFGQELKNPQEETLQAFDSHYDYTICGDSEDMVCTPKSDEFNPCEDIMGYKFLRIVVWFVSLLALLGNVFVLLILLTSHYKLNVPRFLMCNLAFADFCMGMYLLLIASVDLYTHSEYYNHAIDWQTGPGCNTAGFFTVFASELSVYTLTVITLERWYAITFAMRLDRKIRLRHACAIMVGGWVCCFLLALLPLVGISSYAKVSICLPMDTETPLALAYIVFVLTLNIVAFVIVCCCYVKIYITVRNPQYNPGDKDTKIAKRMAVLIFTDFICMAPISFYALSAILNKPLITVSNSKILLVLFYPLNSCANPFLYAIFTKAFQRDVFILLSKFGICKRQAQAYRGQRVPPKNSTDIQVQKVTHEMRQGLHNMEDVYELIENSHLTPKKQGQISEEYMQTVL

Turning to `Cn1cc[n+](C)c1` (tested in a mixture with another compound), the Potency result in test [1], in [2], in test [3], in [5], in test [6] and in [7] was “inactive” each time. In addition, the Potency result in [8], in [9], in [11], in [12], in test [13] and in [14] was “inactive” each time. The molecule was called inactive in test [4]. In [10], the max response is 6.73%.

With `Nc1ccc([N+](=O)[O-])cc1[N+](=O)[O-]`, the Potency result in test [1], in test [2], in [3], in test [7], in test [15] and in test [8] was “inactive” throughout. The Potency entry in [16], in test [9], in [11], in test [17], in test [12] and in test [13] was “inactive” throughout. For the same molecule, in test [14], the Potency entry is “inactive”. Moreover, the result in test [4] was inactive. Moreover, the max response in [10] was -23.5%.

Regarding `COP(=S)(OC)Oc1cc(Cl)c(I)cc1Cl`, the Potency entry in [1], in test [2], in test [3], in test [6], in [7] and in [15] was “inactive” throughout. Besides, the Potency entry in test [8], in test [16], in test [9], in test [11], in test [17] and in [12] was “inactive” each time. For the same molecule, the Potency result in test [13] and in test [14] was “inactive” each time. For the same molecule, the call in [4] was inactive. The max response in [10] is -19.9%.

For the molecule `CC1CC(CC2CCC(N)C(C)C2)CCC1N` (configuration not stated), the Potency result in test [1], in test [2], in test [3], in [5], in test [18] and in test [7] was “inactive” in each case. For the same molecule, the Potency entry in [15], in test [9], in test [17], in test [12], in [13] and in test [14] was “inactive” in each case. For the same molecule, the molecule was classed as inactive in test [4]. Moreover, the Potency in [6] is 55.8 µM (active); in [10], 55.8 µM (active); in [11] it was 62.7 µM (active).

For `O=[N+]([O-])c1ccccc1CCl`, the Potency result in test [1], in test [2], in test [3], in test [5], in test [18] and in test [6] was “inactive” each time. Moreover, the Potency result in test [7], in test [8], in [16], in [9], in [11] and in [17] was “inactive” throughout. The Potency result in test [12], in [13] and in test [14] was “inactive” throughout. Further, the result in test [4] was inactive. For the same molecule, the max response in test [10] was 8.2%.

For `C=CC(C)=O`, the Potency entry in [1], in test [2], in test [5], in test [19], in test [18] and in test [6] was “inactive” each time. Further, the Potency result in test [7], in [15], in [8], in [16], in test [9] and in [11] was “inactive” throughout. The Potency entry in [17], in test [12], in test [13] and in test [14] was “inactive” throughout. In addition, the call in test [4] was inactive. Further, the activity change, positive = activation in test [20] was -0.611%. The max response in test [10] is 4.78%.

As for `CC(=O)c1cc2c(cc1C)C(C)(C)C(C)CC2(C)C` (configuration not stated), the Potency entry in test [1], in test [6], in test [7], in [15], in [9] and in test [12] was “inactive” throughout. The Potency in test [2] is 43.6 µM (active); in test [3], 101 µM (active); in test [5], 89.8 µM (active); in [8] it was 19.5 µM (active); in [11], 19.5 µM (active); in [17] it was 38.9 µM (active). For the same molecule, the Potency in [13] and in test [14] was 38.9 µM (active) in each case. Moreover, the max response in [10] was -12.1%.

`CC(C)O.CC(C)O.OCCN(CCO)CCO.OCCN(CCO)CCO.[Ti]`: the Potency entry in [1], in test [2], in test [3], in test [18], in [6] and in test [7] was “inactive” throughout. Also, the Potency result in test [8], in [9], in [11], in test [17], in [12] and in [13] was “inactive” in each case. Besides, the Potency result in test [14] was “inactive”. Also, the molecule was classed as inactive in [4]. Also, the max response in [10] was 16.3%.

For the origin of these results see PubChem BioAssay (Tox21).
